Measured values from PubChem BioAssay AID1159580 (chemical genetic matrix, 2015).
Values joined by “and” are separate entries in the source; they are usually repeats but may differ in a detail not shown here. Equal values may be shown once. Screen size: about 5,500 compounds; about 2,000 (36%) were called active. Roughly 18% stayed inconclusive and do not appear here. Cut-off read from the data, not from the text of the source: active = normalized growth mostly below about 0.91 (no sharp cut-off); inconclusive = no clear call, values can overlap the other calls; inactive = mostly above about 0.92. The list shows a part of the results.

Experiment: chemical genetic growth profiling, strain panel (AID 1159580);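 note: tested at 20 µM; growth read once vehicle control cultures reached saturation at 30 °C; 1 = growth at the plate median or of vehicle wells; lower values mean less growth of the strain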
Settings: S. cerevisiae deletion strains, growth OD
[1] = locus YHR030C, strain SLT2, hits give low values
[2] = locus YHR079C, strain IRE1, hits give low values
[3] = locus YJL095W, strain BCK1, hits give low values
[4] = locus YJR066W, strain TOR1, hits give low values
[5] = locus YLR113W, strain HOG1, hits give low values
[6] = locus YNL183C, strain NPR1, hits give low values
[7] = locus YOR231W, strain MKK1, hits give low values
[8] = locus YPL256C, strain CLN2, hits give low values

Measured: normalized growth

O=C(O)c1cc(O)c2c(c1)[C@@H]([C@H]1c3cc(C(=O)O)cc(O)c3C(=O)c3c(O[C@H]4O[C@H](CO)[C@@H](O)[C@H](O)[C@H]4O)cccc31)c1cccc(O[C@H]3O[C@H](CO)[C@@H](O)[C@H](O)[C@H]3O)c1C2=O
active: locus YDR195W, strain ref2 1.17 [resistant] | locus YEL037C, strain rad23, hits give low values 1.09 [resistant] | locus YJL095W, strain BCK1 (second series), hits give low values 1.12 [resistant] | locus YLR357W, strain rsc2, hits give low values 1.28 [resistant] | locus YOR070C, strain gyp1, hits give low values 1.08 [resistant] | locus YOR080W, strain dia2, hits give low values 1.13 [resistant]
inactive: locus YAL013W, strain DEP1, hits give low values 1.02 | locus YAL021C, strain ccr4, hits give low values 0.983 | locus YAL026C, strain drs2, hits give low values 1.01 | locus YAL030W, strain snc1, hits give low values 1.02 | locus YBL061C, strain skt5, hits give low values 1.01 | locus YBR009C, strain hhf1, hits give low values 1.04 | locus YBR021W, strain FUR4, hits give low values 1.02 | locus YBR023C, strain chs3, hits give low values 1.02 | locus YBR171W, strain sec66, hits give low values 1.02 | locus YBR229C, strain ROT2, hits give low values 1.01 | locus YBR231C, strain swc5, hits give low values 1.02 | locus YBR279W, strain paf1, hits give low values 1.01 | locus YCL011C, strain gbp2, hits give low values 1.02 | locus YCL016C, strain dcc1, hits give low values 1.02 | locus YCL029C, strain bik1, hits give low values 1 | locus YCL061C, strain MRC1, hits give low values 0.987 | locus YCL069W, strain vba3, hits give low values 1.01 | locus YCR088W, strain abp1, hits give low values 1.02 | locus YDL005C, strain med2, hits give low values 1 | locus YDL035C, strain GPR1, hits give low values 1.02 | locus YDL040C, strain nat1, hits give low values 1.04 | locus YDL074C, strain BRE1, hits give low values 1.04 | locus YDL101C, strain DUN1, hits give low values 1.01 | locus YDL134C, strain PPH21, hits give low values 1.01 | locus YDL185W, strain tfp1, hits give low values 1.01 | locus YDL192W, strain arf1, hits give low values 0.995 | locus YDR001C, strain nth1, hits give low values 1.04 | locus YDR069C, strain doa4, hits give low values 1.01 | locus YDR101C, strain arx1, hits give low values 0.98 | locus YDR137W, strain rgp1, hits give low values 0.953 | locus YDR150W, strain NUM1, hits give low values 1.02 | locus YDR159W, strain sac3, hits give low values 1.02 | locus YDR162C, strain NBP2, hits give low values 1.02 | locus YDR297W, strain sur2, hits give low values 1.02 | locus YDR318W, strain mcm21, hits give low values 1.01 | locus YDR334W, strain swr1, hits give low values 1.05 | locus YDR335W, strain msn5, hits give low values 1.02 | locus YDR388W, hits give low values 1 | locus YDR392W, strain spt3, hits give low values 0.93 | locus YDR502C, strain sam2, hits give low values 0.995 | locus YEL003W, strain gim4, hits give low values 1.02 | locus YEL061C, strain CIN8 (second series), hits give low values 1.05 | locus YEL061C, strain CIN8, hits give low values 1.01 | locus YER015W, strain faa2, hits give low values 1.01 | locus YER016W, strain bim1, hits give low values 1.02 | locus YER110C, hits give low values 1 | locus YER155C, strain BEM2 (second series), hits give low values 1.01 | locus YER155C, strain BEM2, hits give low values 1.01 | locus YER167W, strain BCK2, hits give low values 1.01 | locus YFR010W, strain ubp6, hits give low values 1.02 | locus YGL078C, strain dbp3, hits give low values 0.993 | locus YGL086W, strain mad1, hits give low values 1 | locus YGL167C, strain pmr1, hits give low values 1.03 | locus YGL173C, strain kem1, hits give low values 1.02 | locus YGL227W, strain vid30, hits give low values 1.05 | locus YGL240W, strain doc1, hits give low values 0.989 | locus YGL248W, strain PDE1, hits give low values 1.02 | locus YGL253W, strain hxk2, hits give low values 1.02 | locus YGR135W, strain pre9, hits give low values 1.01 | locus YGR252W, strain gcn5, hits give low values 0.949 | locus YHR013C, strain ard1, hits give low values 1.06 | locus YHR027C, strain rpn1, hits give low values 1.05 | [1] 1.01 and 0.986 | locus YHR079C, strain IRE1 (second series), hits give low values 1 | [2] 0.981 | locus YHR094C, strain hxt1, hits give low values 0.999 | locus YHR129C, strain ARP1, hits give low values 1.01 | locus YHR142W, strain chs7, hits give low values 1.09 | locus YHR200W, strain rpn10, hits give low values 0.991 | locus YIL066C, strain RNR3, hits give low values 1.02 | locus YIL073C, strain SPO22, hits give low values 1.06 | locus YIL125W, strain kgd1, hits give low values 1 | locus YIR030C, strain dcg1, hits give low values 0.999 | locus YJL092W, strain hpr5, hits give low values 1.01 | [3] 1.03 and 0.978 | locus YJL129C, strain trk1, hits give low values 1.04 | locus YJL134W, strain LCB3, hits give low values 1.02 | locus YJL154C, strain vps35, hits give low values 1.02 | locus YJL164C, strain tpk1, hits give low values 1 | locus YJL166W, strain qcr8, hits give low values 0.958 | locus YJL168C, strain set2, hits give low values 1.02 | locus YJL187C, strain SWE1 (second series), hits give low values 1.02 | locus YJL187C, strain SWE1, hits give low values 1.01 | locus YJR043C, strain POL32, hits give low values 1 | [4] 0.934 | locus YKL009W, strain mrt4, hits give low values 1.11 | locus YKL068W, hits give low values 1.01 | locus YKL085W, strain MDH1 (second series), hits give low values 1.03 | locus YKL085W, strain MDH1, hits give low values 1.03 | locus YKL160W, strain elf1, hits give low values 0.993 | locus YKR001C, strain vps1, hits give low values 1.02 | locus YKR026C, strain gcn3, hits give low values 1.02 | locus YLL001W, strain dnm1, hits give low values 1.02 | locus YLL026W, hits give low values 1.02 | locus YLL041C, strain sdh2, hits give low values 1.01 | locus YLR027C, strain aat2, hits give low values 1.02 | locus YLR039C, strain RIC1, hits give low values 1.03 | locus YLR058C, strain SHM2, hits give low values 1.01 | locus YLR102C, strain apc9, hits give low values 1 | [5] 1.01 | locus YLR221C, strain rsa3, hits give low values 0.986 | locus YLR258W, strain gsy2, hits give low values 0.99 | locus YLR262C, strain YPT6 (second series), hits give low values 0.979 | locus YLR262C, strain YPT6, hits give low values 1.1 | locus YLR268W, strain sec22, hits give low values 0.998 | locus YLR320W, strain mms22, hits give low values 1.03 | locus YLR330W, strain CHS5, hits give low values 1.01 | locus YLR342W, strain FKS1 (second series), hits give low values 0.985 | locus YLR342W, strain FKS1, hits give low values 1.04 | locus YLR370C, strain arc18, hits give low values 1 | locus YLR371W, strain rom2, hits give low values 0.999 | locus YLR384C, strain iki3, hits give low values 1.02 | locus YLR418C, strain cdc73, hits give low values 0.993 | locus YML016C, strain PPZ1, hits give low values 1.01 | locus YML032C, strain rad52, hits give low values 0.998 | locus YML120C, strain ndi1, hits give low values 1.01 | locus YML124C, strain tub3, hits give low values 0.997 | locus YMR058W, strain fet3, hits give low values 1.03 | locus YMR078C, strain ctf18, hits give low values 1 | locus YMR125W, strain sto1, hits give low values 1.02 | locus YMR129W, hits give low values 1.04 | locus YMR205C, strain PFK2, hits give low values 0.958 | locus YMR223W, strain ubp8, hits give low values 0.997 | locus YMR231W, strain pep5, hits give low values 1.01 | locus YMR307W, strain GAS1, hits give low values 1 | locus YNL067W, strain RPL9B, hits give low values 1.01 | locus YNL071W, strain lat1, hits give low values 1.03 | locus YNL128W, strain TEP1, hits give low values 1.05 | locus YNL153C, strain GIM3, hits give low values 1 | [6] 0.937 | locus YNL209W, strain ssb2, hits give low values 1.01 | locus YNL233W, strain BNI4, hits give low values 1.01 | locus YNL248C, strain rpa49, hits give low values 1 | locus YNL250W, strain rad50, hits give low values 1.02 | locus YNL271C, strain bni1, hits give low values 1 | locus YNL298W, strain CLA4, hits give low values 0.993 | locus YNL307C, strain MCK1, hits give low values 1.01 | locus YNL322C, strain KRE1 (second series), hits give low values 1.02 | locus YNR049C, strain mso1, hits give low values 1.05 | locus YNR052C, strain pop2, hits give low values 0.978 | locus YOL006C, strain TOP1, hits give low values 1.04 | locus YOL012C, strain htz1 0.926 | locus YOL147C, strain pex11, hits give low values 1 | locus YOR001W, strain rrp6, hits give low values 1.04 | locus YOR061W, strain CKA2, hits give low values 1.02 | locus YOR069W, strain VPS5, hits give low values 1.02 | locus YOR083W, strain WHI5, hits give low values 0.957 | locus YOR106W, strain vam3, hits give low values 0.979 | locus YOR136W, strain idh2, hits give low values 1.01 | locus YOR144C, strain elg1, hits give low values 1.01 | locus YOR184W, strain ser1, hits give low values 1.02 | [7] 0.988 | locus YOR265W, strain rbl2, hits give low values 1.01 | locus YOR270C, strain vph1, hits give low values 1.05 | locus YOR290C, strain snf2, hits give low values 0.997 | locus YOR316C, strain cot1, hits give low values 1 | locus YPL051W, strain arl3, hits give low values 0.995 | locus YPL055C, strain LGE1, hits give low values 1.01 | locus YPL078C, strain atp4, hits give low values 0.979 | locus YPL106C, strain sse1, hits give low values 0.977 | locus YPL240C, strain hsp82, hits give low values 0.993 | locus YPL241C, strain CIN2, hits give low values 1.02 | [8] 1.03 | locus YPR119W, strain clb2, hits give low values 1 | locus YPR141C, strain kar3, hits give low values 1 | locus YPR163C, strain tif3, hits give low values 1.01 | locus YPR167C, strain met16, hits give low values 0.99 | strain wtn01, hits give low values 1.01

O=C(O)c1cc(O)c2c(c1)[C@@H]([C@@H]1c3cc(C(=O)O)cc(O)c3C(=O)c3c(O[C@H]4O[C@H](CO)[C@@H](O)[C@H](O)[C@H]4O)cccc31)c1cccc(O[C@H]3O[C@H](CO)[C@@H](O)[C@H](O)[C@H]3O)c1C2=O
inactive: [1] 1.09 | [2] 1.08 | [3] 1.02 | [4] 1 | [5] 1.06 | [6] 1.02 | [7] 1.05 | [8] 1.08
